Data taken from PubChem BioAssay (NCATS).
Results filed as inconclusive are left out. Calls of active or inactive are those of the source. Calls come from the whole dose curve; as a rule, active = well fitted curve in the direction sought with a large enough effect; inconclusive = small, poorly fitted or top-dose-only effect, or another doubt; inactive = no such curve, though single readings can be large; an effect the other way counts as inactive or inconclusive.

Experiments:
[1] = qHTS of pediatric cancer cell lines to identify multiple opportunities for drug repurposing: Primary screen for NB1643 cells (AID 1347099); note: nearly all actives have a fitted effect of over 50% in size; note: potency is the fitted concentration of half-maximal effect;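 for activity change, negative = cytotoxic: plate controls were DMSO neutral control for no effect and bortezomib positive control for full effect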
How it was run: (§1)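 Following a 5-hour attachment period, cells at 500-1,000/well received compounds and were cultured for 48 hours. CellTiter-Glo was added and luminescence read to estimate viable, metabolically active cells.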

[2] = qHTS of pediatric cancer cell lines to identify multiple opportunities for drug repurposing: Primary screen for LAN-5 cells (AID 1347100);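 note: plate controls were DMSO neutral control for no effect and bortezomib positive control for full effect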
How it was run: (§2)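 Cells (500-1,000/well) in growth media were settled 5 h at 37 degrees C, then given compounds for 48 h. Viability was read as CellTiter-Glo luminescence. Primary runs used MIPE at 11 points (0.78 nM-46 µM) and NPC at 8 points (0.59 nM-46 µM); follow-ups used 11 points.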

[3] = qHTS of pediatric cancer cell lines to identify multiple opportunities for drug repurposing: Primary screen for Rh18 cells (AID 1347102); note: % is set by controls: 0 for no effect and ±100 for the full control effect; nearly all actives have a fitted effect of over 65% in size
How it was run: as §2

[4] = qHTS of pediatric cancer cell lines to identify multiple opportunities for drug repurposing: Primary screen for RD cells (AID 1347104);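 note: plate controls were DMSO for no effect and bortezomib for full effect; nearly all actives have a fitted effect of over 55% in size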
How it was run: as §1

[5] = qHTS of pediatric cancer cell lines to identify multiple opportunities for drug repurposing: Primary screen for MG 63 (6-TG R) cells (AID 1347105); note: % is set by controls: 0 for no effect and ±100 for the full control effect; nearly all actives have a fitted effect of over 50% in size
How it was run: as §1

[6] = qHTS of pediatric cancer cell lines to identify multiple opportunities for drug repurposing: Primary screen for control Hh wild type fibroblast cells (AID 1347106);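 note: series mostly up to about 46 µM; % is set by controls: 0 for no effect and ±100 for the full control effect; a drop in luminescence marks cytotoxicity and a rise apparent proliferation; nearly all actives have a fitted effect of over 55% in size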
How it was run: as §2

[7] = qHTS of pediatric cancer cell lines to identify multiple opportunities for drug repurposing: Primary screen for Rh30 cells (AID 1347107); note: series mostly up to about 46 µM; % is set by controls: 0 for no effect and ±100 for the full control effect; nearly all actives have a fitted effect of over 75% in size
How it was run: as §2

[8] = qHTS of pediatric cancer cell lines to identify multiple opportunities for drug repurposing: Primary screen for Rh41 cells (AID 1347108);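 note: series mostly up to about 46 µM; luminescence drop marks cytotoxic hits; nearly all actives have a fitted effect of over 70% in size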
How it was run: as §1

[9] = qHTS of pediatric cancer cell lines to identify multiple opportunities for drug repurposing: Primary screen for BT-12 cells (AID 1347101);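 note: plate controls were DMSO for no effect and bortezomib positive control for full effect; nearly all actives have a fitted effect of over 25% in size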
How it was run: (§3)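 Cells (500-1,000/well) rested 5 h, then received compounds for 48 h; metabolically active cells were measured by CellTiter-Glo luminescence. Final concentrations spanned up to 46 µM (MIPE, 11-point) or 0.59 nM-46 µM (NPC, 8-point) in primary screens, 11-point in follow-ups.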

[10] = qHTS of pediatric cancer cell lines to identify multiple opportunities for drug repurposing: Primary screen for OHS-50 cells (AID 1347103);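 note: plate controls were DMSO neutral control for no effect and bortezomib positive control for full effect; nearly all actives have a fitted effect of over 40% in size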
How it was run: as §3

Cc1onc(-c2ccccc2)c1-c1ccc(S(N)(=O)=O)cc1
inactive: Potency [1] | outcome [2] | outcome [3] | outcome [4] | outcome [5] | outcome [6] | outcome [7] | outcome [8]

Cc1cccc(C)c1NC(=O)CC12CCCN1CCC2
inactive: Potency [1] | outcome [2] | outcome [9] | outcome [4] | outcome [5] | outcome [6] | outcome [7] | outcome [8]

CN1C[C@@H]2C[C@H]1CN2c1cc2c(cc1F)c(=O)c(C(=O)O)cn2C1CC1
inactive: Potency [1] | outcome [2] | outcome [3] | outcome [10] | outcome [4] | outcome [5] | outcome [6] | outcome [7] | outcome [8]

O[C@@H]1CO[C@H]2[C@@H]1OC[C@@H]2O
inactive: Potency [1] | outcome [2] | outcome [9] | outcome [10] | outcome [5] | outcome [6] | outcome [7] | outcome [8]

C[C@H]1COc2c(C3(N)CC3)c(F)cc3c(=O)c(C(=O)O)cn1c23
inactive: Potency [1] | outcome [2] | outcome [9] | outcome [10] | outcome [5] | outcome [6] | outcome [7] | outcome [8]

CC(=O)NCc1c(I)c(NC(C)=O)c(I)c(C(=O)O)c1I
inactive: Potency [1] | outcome [2] | outcome [9] | outcome [10] | outcome [5] | outcome [6] | outcome [7] | outcome [8]

C[C@]1(Cn2ccnn2)[C@H](C(=O)O)N2C(=O)C[C@H]2S1(=O)=O
inactive: Potency [1] | outcome [2] | outcome [9] | outcome [10] | outcome [5] | outcome [6] | outcome [7] | outcome [8]

NS(=O)(=O)c1cc(C2(O)NC(=O)c3ccccc32)ccc1Cl (configuration not stated)
inactive: Potency [1] | outcome [2] | outcome [9] | outcome [10] | outcome [4] | outcome [5] | outcome [6] | outcome [7] | outcome [8]

OC[C@@H](O)[C@@H](O)[C@H](O)[C@H](O)CO
inactive: Potency [1] | outcome [2] | outcome [9] | outcome [10] | outcome [4] | outcome [5] | outcome [6] | outcome [7] | outcome [8]

Nc1ccc(S(=O)(=O)c2ccc(N)cc2)cc1
inactive: Potency [1] | outcome [2] | outcome [9] | outcome [5] | outcome [6] | outcome [7] | outcome [8]

CC(=O)N(CC(O)CO)c1c(I)c(C(=O)NCC(O)CO)c(I)c(C(=O)NCC(O)CO)c1I (configuration not stated)
inactive: Potency [1] | outcome [2] | outcome [9] | outcome [10] | outcome [4] | outcome [5] | outcome [6] | outcome [7] | outcome [8]

Nc1ccc(C(=O)Oc2ccccc2)c(O)c1
inactive: Potency [1] | outcome [2] | outcome [9] | outcome [5] | outcome [6] | outcome [7] | outcome [8]

Nc1ccncc1N
inactive: Potency [1] | outcome [9] | outcome [3] | outcome [10] | outcome [4] | outcome [5] | outcome [6] | outcome [7] | outcome [8]

CC(C)NC[C@@H](O)COc1ccc(CC(N)=O)cc1
inactive: Potency [1] | outcome [2] | outcome [9] | outcome [4] | outcome [5] | outcome [6] | outcome [7] | outcome [8]

COc1cc(C(=O)NCCCCCC(=O)O)cc(OC)c1OC
inactive: Potency [1] | outcome [2] | outcome [9] | outcome [10] | outcome [4] | outcome [5] | outcome [6] | outcome [7] | outcome [8]

C/C=C/C(=O)N(CC)c1ccccc1C
inactive: Potency [1] | outcome [2] | outcome [9] | outcome [10] | outcome [5] | outcome [6] | outcome [7] | outcome [8]

Cc1ccc(S(=O)(=O)NC(=O)NC2CCCCCCC2)cc1
inactive: Potency [1] | outcome [2] | outcome [9] | outcome [10] | outcome [4] | outcome [5] | outcome [6] | outcome [7] | outcome [8]

C=CCN1C[C@H](C(=O)N(CCCN(C)C)C(=O)NCC)C[C@@H]2c3cccc4[nH]cc(c34)C[C@H]21
inactive: Potency [1] | outcome [2] | outcome [9] | outcome [4] | outcome [5] | outcome [6] | outcome [7] | outcome [8]

COc1cc(O)cc(O)c1
inactive: Potency [1] | outcome [2] | outcome [9] | outcome [10] | outcome [5] | outcome [6] | outcome [7] | outcome [8]

NNC(=O)CP(=O)(c1ccccc1)c1ccccc1
inactive: Potency [1] | outcome [2] | outcome [9] | outcome [10] | outcome [4] | outcome [5] | outcome [6] | outcome [7] | outcome [8]

CN/C(=C\[N+](=O)[O-])NCCSCc1csc(CN(C)C)n1
inactive: Potency [1] | outcome [2] | outcome [9] | outcome [10] | outcome [4] | outcome [5] | outcome [6] | outcome [7] | outcome [8]

O=S1(=O)OC(c2ccc(O)cc2)(c2ccc(O)cc2)c2ccccc21
inactive: Potency [1] | outcome [2] | outcome [9] | outcome [10] | outcome [4] | outcome [5] | outcome [6] | outcome [7] | outcome [8]

CCN(CC)S(=O)(=O)c1ccc(C(=O)O)cc1
inactive: Potency [1] | outcome [2] | outcome [9] | outcome [10] | outcome [4] | outcome [5] | outcome [6] | outcome [7] | outcome [8]

CC(C)C[C@@H](N)C(=O)O
inactive: outcome [2] | outcome [9] | outcome [10] | outcome [4] | outcome [5] | outcome [6] | outcome [7] | outcome [8]
active: Potency [1] 1 nM

NC(=O)c1ccc([N+](=O)[O-])cc1Cl
inactive: Potency [1] | outcome [9] | outcome [3] | outcome [10] | outcome [4] | outcome [5] | outcome [6] | outcome [7] | outcome [8]

CNc1c2c(nn1C)CCCC2
inactive: Potency [1] | outcome [2] | outcome [9] | outcome [10] | outcome [4] | outcome [5] | outcome [6] | outcome [7] | outcome [8]

CCCCCC(N)=O
inactive: Potency [1] | outcome [2] | outcome [9] | outcome [10] | outcome [4] | outcome [5] | outcome [6] | outcome [7] | outcome [8]

NC(N)=NCCN1CCCCCCC1
inactive: activity change, negative = cytotoxic [1] 6.64% [at 0.597 µM] | activity change, negative = cytotoxic [2] 4.87% [at 0.597 µM] | activity change, negative = cytotoxic [9] 7.77% [at 0.745 µM] | activity change, negative = cytotoxic [5] 7.08% [at 0.597 µM] | activity change, negative = cytotoxic [6] 3.36% [at 0.597 µM] | activity change, negative = cytotoxic [7] 25.1% [at 0.597 µM] | activity change, negative = cytotoxic [8] 22.2% [at 0.597 µM]

CCCCCCCC(=O)OCC(COC(=O)CCCCCCC)OC(=O)CCCCCCC
inactive: Potency [1] | outcome [2] | outcome [9] | outcome [10] | outcome [4] | outcome [5] | outcome [6] | outcome [7] | outcome [8]

CN1C(C)(C)CCCC1(C)C
inactive: Potency [1] | outcome [2] | outcome [9] | outcome [10] | outcome [5] | outcome [7] | outcome [8]

C1CCN2C[C@@H]3C[C@@H](CN4CCCC[C@@H]34)[C@H]2C1
inactive: Potency [1] | outcome [2] | outcome [9] | outcome [10] | outcome [4] | outcome [5] | outcome [6] | outcome [7] | outcome [8]

CC(=O)OCC(COC(C)=O)OC(C)=O
inactive: Potency [1] | outcome [2] | outcome [9] | outcome [10] | outcome [4] | outcome [5] | outcome [6] | outcome [7] | outcome [8]

NC(=O)N[C@@H](CCC(=O)O)C(=O)O
inactive: Potency [1] | outcome [9] | outcome [3] | outcome [10] | outcome [4] | outcome [5] | outcome [6] | outcome [7] | outcome [8]

Cc1cc(=O)[nH]c(=S)[nH]1
inactive: Potency [1] | outcome [9] | outcome [3] | outcome [10] | outcome [4] | outcome [5] | outcome [6] | outcome [7] | outcome [8]

Cc1ccc(S(=O)(=O)NC(=O)NC2CCCCC2)cc1
inactive: Potency [1] | outcome [9] | outcome [3] | outcome [10] | outcome [4] | outcome [5] | outcome [6] | outcome [7] | outcome [8]
